A selection: hits, their analogues and other compounds. The true share with any hit is near 6.1%.
M1 antagonist – antagonists of rat M1 muscarinic receptor | B-score at 10 µM | 64,000 tested, 3.4% active | P08482 | CHO-M1 cells, Fluo-4 calcium, ACh EC80 antagonist mode; stronger effect = lower value;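 active = calcium fluorescence response, raw or row-and-column corrected B-score, differing from the plate sample mean either way at a set confidence level, mostly lower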
M1 agonist – agonists of M1 muscarinic receptor | CHO-M1 cells, Fluo-4 calcium fluorescence, agonist mode; stronger effect = higher value | B-score at 10 µM | 64,000 tested, 3% active;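 active = fluorescence rise, raw or as B-score row- and column-corrected plate score, outside the 99.7% band of its plate's samples, either direction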
Cdc25B inh – human M-phase inducer phosphatase 2 inhibition. recombinant Cdc25B, OMFP fluorescence Ex485/Em525. inhibition, %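 (compounds tested at 10 µM final in the well)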. 65,000 tested, 0.1% active; in the data active = inhibition above about 50%
Target sequence (P30305 whole entry, looked up): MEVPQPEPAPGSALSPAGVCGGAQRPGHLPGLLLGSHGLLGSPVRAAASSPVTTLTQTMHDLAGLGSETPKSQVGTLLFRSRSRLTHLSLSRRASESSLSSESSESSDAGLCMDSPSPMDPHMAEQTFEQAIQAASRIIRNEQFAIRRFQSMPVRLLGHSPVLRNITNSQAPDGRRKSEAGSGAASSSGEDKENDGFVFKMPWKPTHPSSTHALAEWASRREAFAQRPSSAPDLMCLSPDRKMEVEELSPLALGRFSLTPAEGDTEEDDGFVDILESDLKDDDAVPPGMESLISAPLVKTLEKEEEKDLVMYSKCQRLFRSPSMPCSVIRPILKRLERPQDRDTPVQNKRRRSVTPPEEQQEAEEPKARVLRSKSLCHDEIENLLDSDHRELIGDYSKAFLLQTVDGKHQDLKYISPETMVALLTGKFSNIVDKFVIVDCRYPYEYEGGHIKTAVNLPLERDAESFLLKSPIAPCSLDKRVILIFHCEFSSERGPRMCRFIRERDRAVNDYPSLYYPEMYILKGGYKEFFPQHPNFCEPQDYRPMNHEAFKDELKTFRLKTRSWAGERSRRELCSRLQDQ
MMP13 inh – inhibitors of human MMP13; P45452; MMP-13 fTHP FRET cleavage, Mca fluorescence; inhibition, % at 4 µM; 65,000 tested, 0.07% active;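 active = inhibition above the mean of compound-free control plate wells plus 3 SD, cut at about 14% in these data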;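 also: 0% = DMSO wells and 100% = wells with reference MMP-13 inhibitor after basal subtraction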
Hsp90 block – displaces geldanamycin probe from tumor Hsp90; P07900; NCI-N417 lysate Hsp90, Cy3B-geldanamycin FP displacement; inhibition, % at 30 µM; 64,000 tested, 0.35% active;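 active = inhibition above 50%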;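 also: 0% = tracer plus lysate wells and 100% = tracer alone without lysate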
MKP-1 inh – blocks human MKP-1 phosphatase activity; P28562; recombinant MKP-1, OMFP hydrolysis fluorescence; 65,000 tested, 0.15% active; AID 374; inhibition, %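 (compounds tested at a single concentration somewhere between 10 and 100 µM)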;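 active = inhibition above about 50%, limit read from the data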;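 also: 0% = DMSO max control wells and 100% = wells with enzyme stopped by NaOH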
M1 antag confirm – M1 muscarinic receptor (rat) antagonism, confirmed. 1,700 tested, 43% active. shares compounds with M1 antagonist. AID 677. calcium response (max-min fluorescence) at 10 µM. CHO-M1 cells, Fluo-4 calcium, ACh EC80 antagonism; stronger effect = lower value;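 active = calcium response below the same-plate mean of wells given acetylcholine alone at its 80%-effect dose, minus 3 SD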;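 also: raw fluorescence intensity difference in arbitrary instrument units and not normalized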
mGluR4 antag – selectivity test for M1 antagonists: human mGluR4 receptor. shares compounds with M1 antagonist. CHO-mGluR4 calcium flux, Fluo-4 fluorescence, glutamate EC80; stronger effect = lower value. fluorescence response (max-min) at 10 µM. 1,700 tested, 0.9% active;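 active = fluorescence response below the plate's average for near-maximal glutamate wells, less 3 SD of those wells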;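 also: raw unnormalized fluorescence span taken in the window right after glutamate addition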
Starred values were filed as active, the others as inactive.

`CC(=O)c1cccc(NC2c3ccccc3C(=O)N2Cc2ccc3c(c2)OCO3)c1` (configuration not stated) gave M1 antagonist -3.05*, M1 agonist 2.64, Cdc25B inh 2.6, MMP13 inh 1.5, Hsp90 block 0.4, MKP-1 inh 6.4, M1 antag confirm 502 and mGluR4 antag 190.
`CC(Oc1ccc(Cl)cc1Cl)C(=O)NCc1ccncc1` (configuration not stated) gave M1 antagonist -2.43*, M1 agonist 0.635, Cdc25B inh 27.3, MMP13 inh 4.3, MKP-1 inh 7.2, M1 antag confirm 605 and mGluR4 antag 223.
For Cc1cc(=O)[nH]c(=S)n1-c1ccccc1 the results were M1 antagonist -1.24*, M1 agonist -0.129, Cdc25B inh -14.2, MMP13 inh 1.3, Hsp90 block 1.5, MKP-1 inh -9.0, M1 antag confirm 653 and mGluR4 antag 229.
For COC(=O)c1[nH]c2ccc(F)cc2c1NC(=O)CCN1CCN(Cc2ccc3c(c2)OCO3)CC1 the results were M1 antagonist -7.61*, M1 agonist 0.645, Cdc25B inh 4.4, MMP13 inh -18.8, Hsp90 block -10.1, MKP-1 inh -10.2, M1 antag confirm 125* and mGluR4 antag 204.
COc1ccc(C(=O)Nn2c(SCC(=O)NCC3CCCO3)nc3ccccc3c2=O)cc1 (configuration not stated) was read as M1 antagonist -6.92*, M1 agonist -0.793, Cdc25B inh -8.3, MMP13 inh 0.2, Hsp90 block -5.1, MKP-1 inh -1.2, M1 antag confirm 575 and mGluR4 antag 229.
CSc1cccc(NC(=O)CSc2nc3ccccc3o2)c1 was read as M1 antagonist -3.27*, M1 agonist -0.0116, Cdc25B inh -8.9, MMP13 inh -2.9, Hsp90 block 0.4, MKP-1 inh -8.1, M1 antag confirm 577 and mGluR4 antag 272.
O=S(=O)(NC1CCCCCCC1)c1cccs1 was read as M1 antagonist 0.418, M1 agonist -0.286, Cdc25B inh 6.4, MMP13 inh 0.0, Hsp90 block -7.3 and MKP-1 inh 1.4.
Cc1noc(C)c1S(=O)(=O)N1CCC(C(=O)N2CCN(c3ccc(F)cc3)CC2)CC1 was read as M1 antagonist -1.89*, M1 agonist 0.0364, Cdc25B inh -3.9, MMP13 inh 2.7, Hsp90 block 1.3, MKP-1 inh 13.3, M1 antag confirm 552 and mGluR4 antag 191.
`COC(=O)c1ccc(OCC(O)CN2CCC(C)CC2)cc1` (configuration not stated) gave M1 antagonist -3.52*, M1 agonist 0.939, Cdc25B inh -7.0, MMP13 inh -2.8, Hsp90 block 0.9, MKP-1 inh -6.5, M1 antag confirm 527 and mGluR4 antag 275.
CC(=O)N(CCO)Cc1cc2cc(C)cc(C)c2[nH]c1=O was read as M1 antagonist 1.23, M1 agonist 0.0131, Cdc25B inh 0.9, MMP13 inh -2.6, Hsp90 block -2.1 and MKP-1 inh -16.7.
`CC1CCc2nc(NC(=O)CN3CCN(c4ccccc4)CC3)sc2C1` (configuration not stated) gave M1 antagonist -0.0393, M1 agonist -0.029, Cdc25B inh 6.1, MMP13 inh -1.0, Hsp90 block 0.2 and MKP-1 inh 16.1.
For Cc1nc(C)c(C(=O)C2=C(O)C(=O)N(CCN(C)C)C2c2ccccc2)s1 (configuration not stated) the results were M1 antagonist 0.33, M1 agonist -1.39, Cdc25B inh -1.5, MMP13 inh -0.6, Hsp90 block -1.0 and MKP-1 inh -8.4.
Screening CCCn1c(C)cc(=O)c2cc(NC(=O)c3ccccn3)ccc21 returned M1 antagonist -0.703, M1 agonist 0.411, Cdc25B inh -13.0, MMP13 inh -3.8, Hsp90 block -0.8 and MKP-1 inh 10.5.
O=C(NCc1ccc(F)cc1)c1cnc2sccn2c1=O was read as M1 antagonist -0.398, M1 agonist -1.17, Cdc25B inh -1.1, MMP13 inh -9.3, Hsp90 block -5.0 and MKP-1 inh 14.2.
`COc1ccc(-n2cnnc2SCC(=O)c2ccc(S(=O)(=O)N3CCOCC3)cc2)cc1` gave M1 antagonist -1.03, M1 agonist -0.04, Cdc25B inh -3.2, MMP13 inh 1.4, Hsp90 block -4.5 and MKP-1 inh 31.3.
NC(=O)C1(N2CCCCC2)CCN(C(=O)CSc2nc(C(F)(F)F)cc(=O)[nH]2)CC1 was read as M1 antagonist -3.54*, M1 agonist -0.143, Cdc25B inh -4.5, MMP13 inh -3.6, Hsp90 block -6.7, MKP-1 inh 3.3, M1 antag confirm 687 and mGluR4 antag 203.
Screening Cc1ccc(C)n1-n1c(C)nc2sc3c(c2c1=O)CCCCC3 returned M1 antagonist -5.56*, M1 agonist -0.5, Cdc25B inh -8.0, MMP13 inh -1.7, Hsp90 block -0.1, MKP-1 inh 10.0, M1 antag confirm 325* and mGluR4 antag 247.
For Cc1c(C(=O)NCCN2CCOCC2)oc2ccc(S(=O)(=O)N3CCCCCC3)cc12 the results were M1 antagonist -1.46, M1 agonist -0.00334, Cdc25B inh -12.6, MMP13 inh 0.1 and MKP-1 inh 13.1.
For CCCCn1c(=N)n(CC(O)COc2ccccc2)c2ccccc21 (configuration not stated) the results were M1 antagonist -2.34*, M1 agonist 0.0127, Cdc25B inh -20.7, MMP13 inh 6.5, Hsp90 block -0.2, MKP-1 inh 0.4, M1 antag confirm 627 and mGluR4 antag 234.
`CCOc1ccc(N(Cc2cc3cc(OC)ccc3[nH]c2=O)C(=O)C2CCCO2)cc1` (configuration not stated) gave M1 antagonist -0.41, M1 agonist -0.0564, Cdc25B inh 3.5, MMP13 inh -17.3, Hsp90 block -2.5 and MKP-1 inh 21.9.
For C1CCc2nnc(-c3nnc4n3CCCCC4)n2CC1 the results were M1 antagonist -1.56, M1 agonist 0.357, Cdc25B inh -6.1, MMP13 inh -4.4, Hsp90 block -1.7 and MKP-1 inh -7.1.
For Cc1nc2nc(C)c(CCC(=O)N3CCOCC3)c(C)n2n1 the results were M1 antagonist -0.00143, M1 agonist 0.0751, Cdc25B inh -4.2, MMP13 inh -0.7, Hsp90 block -4.7 and MKP-1 inh 20.4.
CCCc1cc(C(=O)NCC(C)C)no1 was read as M1 antagonist -0.327, M1 agonist -0.607, Cdc25B inh -5.1, MMP13 inh 0.1, Hsp90 block -2.8 and MKP-1 inh -2.4.
O=C(C1CCN(S(=O)(=O)c2cccc3cccnc23)CC1)N1CCCC1 was read as M1 antagonist 0.0539, M1 agonist 0.303, Cdc25B inh -7.1, MMP13 inh -5.3, Hsp90 block 0.3 and MKP-1 inh 0.9.
For COC(=O)c1ccccc1NC(=O)NCC1CCCO1 (configuration not stated) the results were M1 antagonist -1.9*, M1 agonist 0.00332, Cdc25B inh -8.8, MMP13 inh -5.6, Hsp90 block -2.5, MKP-1 inh 4.0, M1 antag confirm 469 and mGluR4 antag 237.
Screening CCOC(=O)c1ccccc1NC(=O)Cn1cnc2c(oc3ccccc32)c1=O returned M1 antagonist 0.622, M1 agonist 0.676, Cdc25B inh -6.4, MMP13 inh 5.9, Hsp90 block 1.5 and MKP-1 inh 15.3.
C=CCOn1c(=O)c(=O)n(OCc2ccccc2)c2ccccc21 was read as M1 antagonist -2.58*, M1 agonist -0.28, Cdc25B inh -3.0, MMP13 inh 4.9, Hsp90 block 5.3, MKP-1 inh -8.9, M1 antag confirm 632 and mGluR4 antag 256.

Compound activity: PubChem, several laboratories
